# Measurements: PubChem BioAssay (Tox21)
# Records with an inconclusive call do not appear. Entries that show only a call come without a potency. A number with no mark means an inactive call. Calls of active or inactive are those of the source. Calls come from the whole dose curve; as a rule, active = well fitted curve in the direction sought with a large enough effect in the repeat runs; inconclusive = weak or mixed curves; inactive = no such curve, though single readings can be large; an effect the other way counts as inactive or inconclusive.
# Columns and labels:
# [1] = molecular target: Nuclear receptor subfamily 1 group I member 2 (Homo sapiens) (UniProt O75469); experiment: Human pregnane X receptor (PXR) small molecule agonists, qHTS assay (AID 1346982); note: nearly all actives have a fitted effect of over 35% in size
# In short: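 PXR-Luc HepG2 reporter cells (CYP3A4-driven luciferase) in 5% charcoal-stripped FBS medium, plated 5 h before compound addition, then treated 24 h at 37C. Luciferase read by ONE-Glo luminescence after 30 min at room temperature.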
# [2] = molecular target: Cytochrome P450 2D6 (Homo sapiens) (UniProt P10635); experiment: Cytochrome P450 Family 2 Subfamily D Member 6 (CYP2D6) small molecule antagonists: luciferase reporter qHTS assay (AID 1671196); note: series mostly up to about 120 µM; nearly all actives have a fitted effect of over 50% in size
# In short: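 Cell-free P450-Glo system: CYP2D6 with proluciferin substrate was pre-incubated with compound for 10 min, then reacted with NADPH regeneration for 1 h at room temperature. Luciferin product was detected after 20 min, and data were reported as relative luminescence units.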
# [3] = molecular target: Cytochrome P450 2C19 (Homo sapiens) (UniProt P33261); experiment: Cytochrome P450 Family 2 Subfamily C Member 19 (CYP2C19) small molecule antagonists: luciferase reporter qHTS assay (AID 1671197); note: nearly all actives have a fitted effect of over 65% in size; note: potency is the fitted concentration of half-maximal effect
# In short: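 Enzyme-substrate mix with proluciferin substrate (P450-Glo CYP2C19 system) preincubated with compounds 10 min at room temperature; NADPH regeneration solution added, 37C for 1 h; detection reagent stops reaction, luminescence read after 20 min. Ketoconazole positive control.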
# [4] = molecular target: Cytochrome P450 2C9 (Homo sapiens) (UniProt P11712); experiment: Cytochrome P450 Family 2 Subfamily C Member 9 (CYP2C9) small molecule antagonists: luciferase reporter qHTS assay (AID 1671198); note: nearly all actives have a fitted effect of over 50% in size; note: potency is the fitted concentration of half-maximal effect
# In short: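 Enzyme-substrate mix preincubated with compound 10 min at room temperature; reaction started with NADPH regeneration solution, 1 h 37C. Luminescent luciferin product read after 20 min detection reagent.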
# [5] = molecular target: Cytochrome P450 1A2 (Homo sapiens) (UniProt P05177); experiment: Cytochrome P450 Family 1 Subfamily A Member 2 (CYP1A2) small molecule antagonists: luciferase reporter qHTS assay (AID 1671199); note: nearly all actives have a fitted effect of over 50% in size; note: potency is the fitted concentration of half-maximal effect
# In short: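 P450-Glo CYP1A2 enzyme–proluciferin substrate mix with compound 10 min at room temperature, then NADPH regeneration 1 h at room temperature. Luciferin detection reagent added, luminescence read after 20 min; furafylline positive control.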
# [6] = molecular target: Voltage-gated inwardly rectifying potassium channel KCNH2 (Homo sapiens) (UniProt Q12809); experiment: Human Ether-a-go-go-Related Gene (hERG) channel small molecule antagonists: fluorescence cell-based qHTS assay (AID 1671200);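 note: hERG-expressing U2OS cells given a thallium stimulus after FluxOR II dye loading; series mostly up to about 77 µM; nearly all actives have a fitted effect of over 50% in size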
# In short: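 Cell line hERG-U2OS; dye FluxOR II, 1 h RT dark; Tl+ stimulus; ex 480/em 540 nm, read each second for 2 min.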
# [7] = molecular target: Cytochrome P450 3A4 (Homo sapiens) (UniProt P08684); experiment: Cytochrome P450 Family 3 Subfamily A Member 4 (CYP3A4) small molecule antagonists: luciferase reporter qHTS assay (AID 1671201)
# In short: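 Room-temperature assay throughout: 10 min compound–enzyme/substrate preincubation, 1 h reaction after NADPH regeneration solution, 20 min detection. Luciferin formed from proluciferin substrate is quantified by luminescence.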
# [8] = molecular target: Nuclear receptor subfamily 1 group I member 2 (Rattus norvegicus) (UniProt Q9R1A7); experiment: Rat pregnane X receptor (rPXR) activation by small molecules, qHTS assay (AID 1346983); conditions: rPXR luciferase reporter cells, One-Glo luminescence, 24 h; active compounds read high; note: nearly all actives have a fitted effect of over 20% in size
# In short: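 Luminescent readout (One-Glo luciferase, 30 min room temperature) followed 24 hr compound treatment at 37 C of rPXR cells plated 2,000 per well and preincubated 5hr; qHTS format with compounds delivered in DMSO.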
# [9] = molecular target: Nuclear receptor subfamily 1 group I member 2 (Homo sapiens) (UniProt O75469); experiment: Human pregnane X receptor (PXR) activation by small molecules, qHTS assay (AID 1346985); note: nearly all actives have a fitted effect of over 40% in size
# In short: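 DPX-2 cells (HepG2 co-transfected with a PXR response element and a CYP3A4-promoter luciferase construct) were seeded at 2,000 per well, rested 5 hr at 37C, then exposed to DMSO-dissolved compounds for 24 hr. Activation was read as luciferase luminescence.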
# Cytochrome P450 2D6 (Homo sapiens), sequence (P10635 whole entry, looked up): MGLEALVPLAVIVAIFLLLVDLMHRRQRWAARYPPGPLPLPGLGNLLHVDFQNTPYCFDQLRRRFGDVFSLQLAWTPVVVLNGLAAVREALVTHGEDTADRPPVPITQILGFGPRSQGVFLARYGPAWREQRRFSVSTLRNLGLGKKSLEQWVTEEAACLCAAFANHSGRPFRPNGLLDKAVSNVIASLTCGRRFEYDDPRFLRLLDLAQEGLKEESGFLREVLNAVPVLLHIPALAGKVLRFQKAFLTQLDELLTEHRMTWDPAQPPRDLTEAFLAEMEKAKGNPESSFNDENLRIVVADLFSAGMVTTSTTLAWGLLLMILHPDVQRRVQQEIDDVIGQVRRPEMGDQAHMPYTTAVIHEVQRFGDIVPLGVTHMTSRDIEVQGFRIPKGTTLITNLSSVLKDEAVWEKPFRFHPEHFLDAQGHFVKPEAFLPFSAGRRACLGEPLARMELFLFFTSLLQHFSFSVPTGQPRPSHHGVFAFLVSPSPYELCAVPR
# Cytochrome P450 2C19 (Homo sapiens), sequence (P33261 whole entry, looked up): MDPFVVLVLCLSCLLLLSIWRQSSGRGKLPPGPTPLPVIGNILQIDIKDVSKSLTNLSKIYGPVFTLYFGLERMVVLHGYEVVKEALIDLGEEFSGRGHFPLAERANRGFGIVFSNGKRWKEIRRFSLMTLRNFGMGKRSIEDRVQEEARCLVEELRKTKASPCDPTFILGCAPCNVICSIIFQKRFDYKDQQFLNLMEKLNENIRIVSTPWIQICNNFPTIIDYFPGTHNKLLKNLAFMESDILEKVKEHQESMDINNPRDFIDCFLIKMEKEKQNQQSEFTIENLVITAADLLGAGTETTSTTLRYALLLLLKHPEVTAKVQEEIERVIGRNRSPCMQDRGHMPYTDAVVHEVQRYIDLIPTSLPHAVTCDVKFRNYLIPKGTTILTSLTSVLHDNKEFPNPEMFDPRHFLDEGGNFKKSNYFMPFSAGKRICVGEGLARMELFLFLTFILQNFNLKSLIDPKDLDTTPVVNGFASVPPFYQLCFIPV
# Voltage-gated inwardly rectifying potassium channel KCNH2 (Homo sapiens), sequence (Q12809 whole entry, looked up): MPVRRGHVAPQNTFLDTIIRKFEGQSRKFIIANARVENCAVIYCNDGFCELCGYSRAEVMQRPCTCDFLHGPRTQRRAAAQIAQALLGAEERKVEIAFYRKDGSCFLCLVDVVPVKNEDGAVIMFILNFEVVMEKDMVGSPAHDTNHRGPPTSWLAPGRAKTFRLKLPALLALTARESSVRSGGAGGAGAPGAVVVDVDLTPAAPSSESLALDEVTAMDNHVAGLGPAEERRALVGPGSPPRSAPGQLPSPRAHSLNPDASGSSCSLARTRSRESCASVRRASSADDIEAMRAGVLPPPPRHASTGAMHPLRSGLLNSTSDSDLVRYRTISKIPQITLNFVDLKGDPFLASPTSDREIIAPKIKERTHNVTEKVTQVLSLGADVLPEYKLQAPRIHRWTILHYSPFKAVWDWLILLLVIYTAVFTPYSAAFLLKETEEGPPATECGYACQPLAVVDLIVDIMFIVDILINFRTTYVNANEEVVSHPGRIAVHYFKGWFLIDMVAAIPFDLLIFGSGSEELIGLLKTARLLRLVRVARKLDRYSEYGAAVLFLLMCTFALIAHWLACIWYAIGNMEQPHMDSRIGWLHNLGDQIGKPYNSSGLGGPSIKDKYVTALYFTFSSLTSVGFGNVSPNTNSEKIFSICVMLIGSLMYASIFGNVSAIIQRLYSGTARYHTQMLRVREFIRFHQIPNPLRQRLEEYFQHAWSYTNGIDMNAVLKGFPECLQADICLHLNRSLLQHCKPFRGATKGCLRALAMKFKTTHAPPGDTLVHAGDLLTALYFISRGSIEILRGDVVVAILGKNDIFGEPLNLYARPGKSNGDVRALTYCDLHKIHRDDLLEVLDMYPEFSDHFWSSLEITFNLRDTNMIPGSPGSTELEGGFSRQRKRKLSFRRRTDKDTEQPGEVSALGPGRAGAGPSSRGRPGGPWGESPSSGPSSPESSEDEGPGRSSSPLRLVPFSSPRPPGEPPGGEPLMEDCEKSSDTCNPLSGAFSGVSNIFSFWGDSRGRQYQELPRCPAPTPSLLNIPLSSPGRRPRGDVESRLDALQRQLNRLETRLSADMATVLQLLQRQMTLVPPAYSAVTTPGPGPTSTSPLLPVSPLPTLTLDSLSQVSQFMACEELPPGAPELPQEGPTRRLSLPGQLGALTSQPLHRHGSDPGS
# Cytochrome P450 2C9 (Homo sapiens), sequence (P11712 whole entry, looked up): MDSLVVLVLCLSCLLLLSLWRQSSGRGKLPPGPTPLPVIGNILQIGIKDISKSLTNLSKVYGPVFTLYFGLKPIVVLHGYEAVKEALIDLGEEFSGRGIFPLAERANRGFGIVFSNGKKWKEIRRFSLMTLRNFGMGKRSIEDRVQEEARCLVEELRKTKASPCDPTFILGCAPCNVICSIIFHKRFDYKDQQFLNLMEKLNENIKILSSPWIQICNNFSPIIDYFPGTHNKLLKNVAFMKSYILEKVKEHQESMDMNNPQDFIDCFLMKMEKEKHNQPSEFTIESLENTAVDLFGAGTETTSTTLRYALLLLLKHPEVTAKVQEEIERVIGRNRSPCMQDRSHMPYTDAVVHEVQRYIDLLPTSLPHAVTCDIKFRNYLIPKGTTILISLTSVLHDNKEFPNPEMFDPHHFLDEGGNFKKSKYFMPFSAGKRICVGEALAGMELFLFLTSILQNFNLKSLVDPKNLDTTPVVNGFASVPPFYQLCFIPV
# Cytochrome P450 1A2 (Homo sapiens), sequence (P05177 whole entry, looked up): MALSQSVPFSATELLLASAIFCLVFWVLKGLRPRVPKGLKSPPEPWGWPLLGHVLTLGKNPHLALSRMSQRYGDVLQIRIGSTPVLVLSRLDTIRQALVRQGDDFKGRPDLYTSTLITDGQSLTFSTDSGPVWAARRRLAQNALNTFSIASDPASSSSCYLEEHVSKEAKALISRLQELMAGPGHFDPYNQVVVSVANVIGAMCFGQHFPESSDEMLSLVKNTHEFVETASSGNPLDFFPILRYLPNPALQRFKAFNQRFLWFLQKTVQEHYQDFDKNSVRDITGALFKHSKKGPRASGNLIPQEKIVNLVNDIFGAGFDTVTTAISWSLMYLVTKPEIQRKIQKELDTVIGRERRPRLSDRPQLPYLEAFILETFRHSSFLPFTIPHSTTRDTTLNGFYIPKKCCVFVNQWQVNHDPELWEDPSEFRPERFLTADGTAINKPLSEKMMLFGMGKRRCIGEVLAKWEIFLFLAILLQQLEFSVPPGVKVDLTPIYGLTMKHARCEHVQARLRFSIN
# Cytochrome P450 3A4 (Homo sapiens), sequence (P08684 whole entry, looked up): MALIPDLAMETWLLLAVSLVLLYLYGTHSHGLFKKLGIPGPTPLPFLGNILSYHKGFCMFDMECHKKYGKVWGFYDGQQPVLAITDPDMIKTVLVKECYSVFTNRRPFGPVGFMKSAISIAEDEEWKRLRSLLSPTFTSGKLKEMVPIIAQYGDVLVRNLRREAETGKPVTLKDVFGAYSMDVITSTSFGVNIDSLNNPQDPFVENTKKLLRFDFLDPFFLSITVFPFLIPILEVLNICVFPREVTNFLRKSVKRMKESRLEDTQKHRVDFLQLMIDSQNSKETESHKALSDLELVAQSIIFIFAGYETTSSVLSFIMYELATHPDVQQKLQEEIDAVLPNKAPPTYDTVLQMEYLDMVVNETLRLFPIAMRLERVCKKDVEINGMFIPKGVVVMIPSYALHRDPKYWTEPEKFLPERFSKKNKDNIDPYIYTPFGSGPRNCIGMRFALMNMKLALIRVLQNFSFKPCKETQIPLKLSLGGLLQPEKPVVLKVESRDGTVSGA
# Nuclear receptor subfamily 1 group I member 2 (Homo sapiens), sequence (O75469 whole entry, looked up): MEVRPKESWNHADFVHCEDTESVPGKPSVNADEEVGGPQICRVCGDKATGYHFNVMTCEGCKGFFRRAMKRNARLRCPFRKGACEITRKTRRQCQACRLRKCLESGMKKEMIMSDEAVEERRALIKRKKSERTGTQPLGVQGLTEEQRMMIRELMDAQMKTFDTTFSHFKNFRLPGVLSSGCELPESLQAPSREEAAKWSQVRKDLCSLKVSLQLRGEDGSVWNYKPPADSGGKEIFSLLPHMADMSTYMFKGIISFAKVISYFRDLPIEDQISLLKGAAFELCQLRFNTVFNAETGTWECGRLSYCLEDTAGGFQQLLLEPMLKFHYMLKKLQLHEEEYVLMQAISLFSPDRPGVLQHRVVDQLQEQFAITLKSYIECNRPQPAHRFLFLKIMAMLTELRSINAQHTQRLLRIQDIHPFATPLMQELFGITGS
# Nuclear receptor subfamily 1 group I member 2 (Rattus norvegicus), sequence (Q9R1A7 whole entry, looked up): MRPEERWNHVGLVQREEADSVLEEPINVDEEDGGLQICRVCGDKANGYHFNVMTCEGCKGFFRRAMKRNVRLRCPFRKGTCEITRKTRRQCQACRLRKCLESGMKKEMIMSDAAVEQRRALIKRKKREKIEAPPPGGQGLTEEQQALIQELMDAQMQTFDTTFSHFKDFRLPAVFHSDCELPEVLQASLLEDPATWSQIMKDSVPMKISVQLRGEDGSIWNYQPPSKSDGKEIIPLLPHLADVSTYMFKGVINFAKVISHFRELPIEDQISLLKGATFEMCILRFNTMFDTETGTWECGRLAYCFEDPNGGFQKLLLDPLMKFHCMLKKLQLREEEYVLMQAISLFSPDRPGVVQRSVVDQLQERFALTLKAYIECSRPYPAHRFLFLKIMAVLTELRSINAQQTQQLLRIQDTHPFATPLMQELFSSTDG
SMILES,Potency [1],Potency [2],Potency [3],Potency [4],Potency [5],Potency [6],Potency [7],max activation [8] [%],Potency [9]
CC1(C)[C@H]2CC[C@](C)(C2)[C@H]1O,inactive,inactive,inactive,inactive,inactive,inactive,inactive,,
N#Cc1cscn1,inactive,inactive,inactive,inactive,inactive,inactive,inactive,,
CC(=O)c1cc(C)oc1C,inactive,inactive,32.9 µM (active),inactive,inactive,inactive,inactive,,
COc1ccc(CCO)cc1,inactive,inactive,71 µM (active),79.6 µM (active),63.3 µM (active),inactive,inactive,,
CCCCCCCCCCOC(C)=O,inactive,inactive,inactive,inactive,inactive,inactive,inactive,,
CC(C)OC(=O)CCC(=O)OC(C)C,inactive,inactive,inactive,inactive,inactive,inactive,inactive,,
CSc1cnccn1,inactive,inactive,inactive,inactive,inactive,inactive,inactive,,
CC(Oc1cc(Cl)ccc1Cl)C(=O)O (configuration not stated),inactive,inactive,inactive,71 µM (active),inactive,inactive,,,
O=C(O)CONC(=O)c1ccccc1,inactive,inactive,inactive,inactive,inactive,inactive,inactive,,
O=[N+]([O-])c1c(Cl)cc(Cl)cc1Cl,inactive,inactive,inactive,inactive,39.5 µM (active),inactive,inactive,,
OCCN1CCOCC1,inactive,inactive,inactive,inactive,inactive,inactive,inactive,,
OCC1(CO)COCOC1,inactive,inactive,inactive,inactive,inactive,inactive,inactive,,
O=C(Cn1ccnc1[N+](=O)[O-])NCc1ccccc1,inactive,,,inactive,inactive,inactive,inactive,-1.78,inactive
Fc1ccccc1,inactive,inactive,inactive,inactive,inactive,inactive,inactive,,
